Test results published in PubChem BioAssay (NCATS).
Results filed as inconclusive are left out. Activity calls are given as the source filed them. Calls follow the shape of the dose curve; as a rule, active = well fitted cell-killing curve with a large enough effect in the repeat runs; inconclusive = weak or mixed curves, or effect the other way; inactive = flat fitted curve, though single readings scatter.

Test: qHTS assay for small molecule antagonists of the retinoid-related orphan receptor gamma (ROR-gamma) signaling pathway - cell viability counter screen (AID 720652);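 also: compound exposure lasted 16 hr before ATP read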
Details: RORgamma reporter cell line viability counter screen; series mostly up to 92.2 µM; activity change, negative = cytotoxicity: at the top concentration
Excerpt: National Center for Advancing Translational Sciences [NCATS]
NIH Chemical Genomics Center [NCGC]
National Institutes of Environmental Health Sciences [NIEHS]
National Toxicology Program [NTP]
Nuclear steroid hormone receptors are involved in many biological processes including inflammatory responses, cell proliferation, and apoptosis. Environmental factors or compounds disrupting these nuclear receptor pathways and gene expression may promote susceptibility to immunotoxicants and autoimmune diseases. One important group of these expression factors are the retinoid-related orphan receptors. To assess compounds that may interfere with the retinoid-related orphan receptor gamma (ROR-gamma) transcription factor, a cell-based luciferase assay was used.
The CHO cell-based assay utilizes a TET-inducible ROR expression factor and ROR response element-LUC reporter gene. Reporter activity was induced using doxycycline and measured after 16hr incubation. Luminescence was read using Viewlux (PerkinElmer), where a decrease in reporter activity would show a decrease in luminescence. The cytotoxicity of the compounds against ROR response-Luc reporter gene cell line was quantified by measuring the intracellular ATP content.
1,000 cells in 4 uL/well were dispensed into white wall/solid bottom 1536-well plates using a Multidrop Combi (Thermo Scientific) dispenser. Following incubation at 37 C and 5% CO2 for 5 hr, 23 nL compound or DMSO vehicle were transferred by a pin tool, then the plates were treated with 1 ul doxycycline to induce reporter gene activity. After 16 hr incubation at 37 C and 5% CO2, 5 uL/well of CellTiter-Glo reagent (Promega) was then added to each plate using a Flying Reagent Dispenser and incubated at room temperature for 30 min. The luminescence intensity was quantified on a ViewLux plate reader (PerkinElmer).
% is scaled to controls: 0 for no effect and ±100 for the full control effect.

Row | Compound | activity change, negative = cytotoxicity | outcome
1 | CC(C)=O | 3.31% (inactive) | –
2 | CCOc1ccc2c(c1)C(C)=CC(C)(C)N2 | -0.165% (inactive) | –
3 | IC(I)I | 3.77% (inactive) | –
4 | CCCCCCCC/C=C\CCCCCCCC(=O)O | -11.8% (inactive) | –
5 | CC1=C2[C@@H]([C@H](C)CC[C@H]2/C=C(\C)C(=O)O)[C@H](O)C1 | 3.33% (inactive) | –
6 | CC(O)CO (stereo not drawn) | – | inactive
7 | O=C(O)CCC(=O)C(=O)O | -6.25% (inactive) | –
8 | CCCCC/C=C\C/C=C\CCCCCCCC(=O)O | 6.98% (inactive) | –
9 | O=S(=O)(O)O | 6.02% (inactive) | –
10 | CCOC(C)=O | 5.94% (inactive) | –
11 | Cc1ccccc1 | – | inactive
12 | Nc1ccn([C@H]2CS[C@@H](CO)O2)c(=O)n1 | 18.6% (inactive) | –
13 | CCCCCCCC(=O)O | – | inactive
